In PubChem BioAssay AID492956 (The Scripps Research Institute Molecular Screening Center, 2010):
The campaign covered roughly 340,000 compounds. About 3,300 (0.97%) were called active. For the sample, actives were picked, then their nearest neighbours and some compounds at random. A number with no mark means an inactive call.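 Rule for the calls: active = inhibition above the mean over all tested compounds plus 3 SD (cut at about 30% in these data); inactive = the rest.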

biological target: Platelet-activating factor acetylhydrolase 2, cytoplasmic (Homo sapiens) (UniProt Q99487); assay: inhibition of cytoplasmic PAF acetylhydrolase 2 – biochemical, fluorescence polarization, human, primary screen (AID 492956); details: recombinant PAFAH2, FP-rhodamine activity probe, at 3.39 µM, active compounds read high;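 note: inhibitors block probe labeling of enzyme so polarization drops; 0% = enzyme with DMSO and 100% = wells lacking PAFAH2 protein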

SMILES | inhibition
Cc1ccc(S(=O)(=O)N(C)C)cc1NC(=O)c1ccccc1Br | 1.28%
O=C(COC(=O)c1ccc(Cl)nc1)NCc1cccs1 | 5.5%
COCCNC(=O)CN1C(=O)CSc2ncccc21 | 3.18%
Nn1c(SCC(=O)NC2CCCC2)nnc1-c1ccccc1F | 3.8%
CC(=O)c1c(N2CCN(c3ccc(F)cc3)CC2)nc(=S)n(-c2ccccc2)c1C | -5.81%
COc1ccc(Cl)cc1C(=O)OCC(=O)NCc1cccs1 | 1.83%
CCOCc1nnc(NC(=O)CCC2CCCCC2)s1 | 3.07%
O=C(Nc1ccc(S(=O)(=O)N2CCCCC2)cc1)C1CC(=O)N(c2ccc(F)cc2)C1 (stereo not given) | -0.7%
Cc1cc(-c2nnc(SCC(=O)Nc3ccc(S(N)(=O)=O)cc3)n2N)n[nH]1 | -4.23%
CC(OC(=O)CNC(=O)c1ccco1)C(=O)Nc1ccc(Cl)cn1 (stereo not given) | -0.78%
Clc1ccccc1CSc1nnc(-c2ccco2)c(-c2ccco2)n1 | 62.2% (active)
O=C(CNCCO)NC12CC3CC(CC(C3)C1)C2 | 0.19%
CCCN(CC1CC1)C(=O)COC(=O)c1ccc(C)cc1O | 6.82%
CN(C)C(=O)c1ccc(NC(=O)COC(=O)c2cc3c(s2)CCCCC3)cc1 | 22.8%
CCOc1ccc(NC(=O)c2ccc(NC(=O)COC(=O)c3ccc(NC(=O)CC#N)cc3)cc2)cc1 | -53.2%
Cc1ccc2c(c1)C1CN(C)CCC1N2S(=O)(=O)c1cccc(F)c1 (stereo not given) | 4.06%
CCCCNC(=O)OC(C)CNC(=O)OC (stereo not given) | -6.1%
O=C(COC(=O)c1ccccc1)Nc1cccc(S(=O)(=O)N2CCOCC2)c1 | 37.7% (active)
CCCCn1c(N)c(N(Cc2ccccc2OC)C(=O)COc2cc(C)ccc2Cl)c(=O)[nH]c1=O | -1.09%
CCCN(CCC)C(=O)C1c2ccccc2Oc2ccccc21 | 32.9% (active)
Cc1cccc(NS(=O)(=O)c2ccc(C(=O)NCC(C)(C)N3CCOCC3)cc2)c1C | -5.69%
Cc1cc(=O)oc2c(C)c(OC(C)C(=O)NC3CCN(Cc4ccccc4)CC3)ccc12 (stereo not given) | 1.42%
C=CCc1c(C)nc2cc(-c3ccccc3)[nH]n2c1=O | 0.26%

SMILES | inhibition
CCC(C)N1C(=S)SC(C)(C)C1N(O)C(=O)NC1CCCCC1 (stereo not given) | 0.18%
COc1ccc(-n2c(C)nn(CC3CC3)c2=O)cc1 | 0.47%
Cc1cccc(/C=N/NC(=O)CNc2cccc3ccccc23)n1 | 47.5% (active)
Cc1cc(C)nc(NC(=O)c2cccc([N+](=O)[O-])c2)c1 | -7.58%
Cc1ccc(S(=O)(=O)N2CCN(CC(=O)N/N=C/c3cc([N+](=O)[O-])ccc3Cl)CC2)cc1 | -3.59%
Cc1c(Cl)cnc(NC(=O)COC(=O)c2ccc(S(=O)(=O)NCc3ccco3)cc2)c1Cl | 22.8%
COCCNC(=O)NC(=O)COC(=O)C1(c2ccc(Cl)cc2)CC1 | 13%
O=C1NCC(c2ccccc2)(c2ccccc2)C(=O)N1 | -5.72%
O=C(Nc1cccc2c1CCCC2)C1CCN(C(=O)NC2CCCCC2)CC1 | -4.67%
Cc1cc(=O)oc2c(C)c(OCC(=O)NCCN3CCOCC3)ccc12 | -1.89%
CCO/C=C1\C(=O)N(c2ccc(OCC)cc2)C(=O)c2ccccc21 | 5.93%
O=C(NCN1CCN(CCO)CC1)c1cnccn1 | -3.5%
COc1ccccc1OCCCC(=O)Nc1ccc2c(c1)OCCO2 | -0.62%
Cc1cc(OCCCC(=O)Nc2cc(S(=O)(=O)N3CCOCC3)ccc2N2CCOCC2)ccc1Cl | 8.81%
CCOc1ncccc1C(=O)OCC(=O)Nc1cccc(S(=O)(=O)N2CCCCCC2)c1 | 60% (active)
COc1ccc(C(=O)NCC2CCCCC2)cc1S(=O)(=O)N1CCCC1 | 3.82%
CCCCNC(=O)N(O)C1N(/N=C/c2ccc(N(C)C)cc2)C(=S)SC1(C)C (stereo not given) | 39% (active)
COc1ccc(NC(=O)CCCC(=O)c2ccccc2)cc1 | -4.3%
O=c1ccc2cc(S(=O)(=O)Nc3ccccc3F)ccc2o1 | 0.74%
Cc1cccc(C)c1NC(=O)CN1C(=O)C(C)Oc2ccccc21 (stereo not given) | 4.2%
O=C(COC(=O)CNC(=O)C1CCCCC1)Nc1cccc(F)c1 | -0.43%
CCC(CC)c1nnc(NC(=O)c2nn(C)c(=O)c3ccccc23)s1 | 0.88%
CCCCN1Cc2c(nc3cc(-c4ccccc4)[nH]n3c2=O)C1=O | 40.2% (active)

SMILES | inhibition
CCOC(=O)c1oc2c(CN3CCN(CCO)CC3)c(O)c(CC)cc2c(=O)c1-c1nc2ccccc2s1 | -4.68%
Cc1ccc(-n2c(C)cc(C(=O)CN3C(=O)C(=O)N(C4CCCC4)C3=O)c2C)cc1 | 4.94%
CC(C)NC(=O)NC(=O)COC(=O)c1ccc(NC(=O)CC#N)cc1 | 14.3%
O=C(COC(=O)CNC(=O)c1ccccc1F)NCC(F)(F)F | 1.7%
O=C(OCC(=O)c1cccs1)C1=COCCO1 | 17.6%
CN(CCc1ccccc1)C(=O)c1cccc(NC(=O)Cc2cccc(NC(=O)C3CCCN(C(=O)C4CCC4)C3)c2)c1 (stereo not given) | -1.94%
O=C(CNS(=O)(=O)c1ccccc1)NCC(=O)OCc1ccccc1F | 10.3%
CC(NC(=O)c1ccccc1)C(=O)Nc1ccccc1 (stereo not given) | -1.79%
COc1ccccc1CNC(=O)COC(=O)c1sc(C)nc1C | 36.3% (active)
CCCCNS(=O)(=O)c1ccc2nc(SCC(=O)Nc3cc(C)cc(C)c3)[nH]c2c1 | -16.9%
Cc1ccc(-n2nc(N)c3c(=O)oc(N(C)C)nc32)cc1 | 55.9% (active)
O=C(Nc1nnc(SCc2c(Cl)cccc2Cl)s1)c1cccc([N+](=O)[O-])c1 | 57.2% (active)
COc1cc(C(=O)NCc2nnc(SCC(=O)Nc3nc4ccc(C)cc4s3)o2)cc(OC)c1OC | 4.41%
COc1ccc(C(CC(=O)N2CCN(c3ccccc3)CC2)c2c(O)cc(OC)cc2OC)cc1 (stereo not given) | 1.97%
O=C(CNC(=O)c1ccco1)OCC(=O)c1ccccc1 | 4.2%
O=C(NCc1ccccc1)C1C(=O)N(Cc2ccccc2)C(=O)C1C1(O)CCCC1 (stereo not given) | 3.41%
O=C1/C(=C/c2cccs2)CCC1C1CCCC1 (stereo not given) | 5.54%
COc1ccc(C2=NN(c3nc4ccccc4s3)C(=O)C2)cc1 | 48.2% (active)
Cc1ccc(S(=O)(=O)N(Cc2cc3ccccc3[nH]c2=O)CC2CCCO2)cc1 (stereo not given) | 4.81%
O=C(O)c1ccc(NS(=O)(=O)c2ccc3c(c2)C(=O)c2cc(S(=O)(=O)Nc4ccc(C(=O)O)cc4)ccc2-3)cc1 | 4.82%
O=C(COC(=O)COc1ccccc1F)Nc1cccc(S(=O)(=O)N2CCCCC2)c1 | -7.67%
Cc1ccc(S(=O)(=O)NCC(=O)N2CCOCCOCCOCCOCC2)cc1 | -0.46%
Cc1ccc(/C=C/C(=O)OCC(=O)Nc2cccnc2Cl)cc1 | 30.3% (active)

SMILES | inhibition
Cc1cc(C(=O)N2CCN(c3ccccn3)CC2)c(C)o1 | -1.14%
C#CC(C)(C)NC(=O)c1cnc(-c2ccccc2)nc1-c1ccccc1 | -1.01%
CC1(C)CC(O)C(CCC(O)c2ccccc2)C(C)(C)N1 (stereo not given) | 4.72%
Cc1ccc(C)c(N2CCN(C(=O)CCc3nc4ccccc4[nH]3)CC2)c1 | 2.85%
CCCCN(C(=O)/C=C/c1ccco1)c1c(N)n(CC(C)C)c(=O)[nH]c1=O | -7.37%
Oc1c(Cl)cc(Cl)c(Cl)c1Cc1c(O)c(Cl)cc(Cl)c1Cl | 49.4% (active)
Cc1cc(C(=O)NCCc2ccc(Cl)cc2)c(C)o1 | 4.91%
Cc1cc(C)cc(NC(=O)CCN2C(=O)c3ccccc3C2=O)c1 | -14%
CCn1ccnc1CNC(=O)CC1C(=O)NCCN1CCCc1ccccc1 (stereo not given) | -0.69%
OCC[C@H]1C[C@H](O)[C@@H](O)[C@]2(Cc3ccccc3CO2)O1 | 8.82%
Cc1ccc(F)cc1S(=O)(=O)Nc1cccc(C(=O)N2CCCC(C(N)=O)C2)c1 (stereo not given) | 45.3% (active)
COc1ccc(/C=C/C(=O)OCC(=O)Nc2cccc(Oc3ccccc3)c2)c(OC)c1 | 44.5% (active)
Cc1cccc(CN2CCN(Cc3cnn(-c4ccccc4F)c3)CC2CCO)n1 (stereo not given) | -6.68%
C=CCNC(=O)/C=C/c1ccc(C(C)C)cc1 | 10%
Cc1cc(OCC(=O)NCC(O)c2ccccc2)c2c(C)c(C)c(=O)oc2c1 (stereo not given) | 0.4%
COc1ccccc1C(=O)NC(=S)NC12CC3CC(CC(C3)C1)C2 | -0.29%
O=C(COC(=O)/C=C/c1nc2ccccc2s1)Nc1ccccc1Oc1ccccc1 | -12.4%
O=C(COC(=O)c1ccc([N+](=O)[O-])o1)NC12CC3CC(CC(C3)C1)C2 | 59.8% (active)
Cc1cc(C(=O)NNC(=O)CCC2CCCCC2)c(C)o1 | 4.96%
CC(=O)Nc1ccc(SC[C@H](Cc2ccccc2)N2CC[C@@H](C)CCC2=O)cc1 | 1.61%
CC(NC(=O)c1ccccc1)C(=O)OCC(=O)Nc1cccc(S(=O)(=O)N2CCCC2)c1 (stereo not given) | 7.86%
